The values that follow come from the supplement of paper PMC11219838.

Values without a mark were called inactive.

Conditions in all cases: 60 µM; 5 days; temperature: 20 °C
In experiment [1] the test system is Meloidogyne hapla J2. Nature of the experiment: proportion of mobile M. hapla J2 relative to DMSO control (fraction of DMSO control); higher = more viable, less nematicidal, active = 0.7 or less. The essentials: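 Two biological replicates were run and averaged, each on 96-well plates in which about 25 M. hapla J2 sat in distilled water per well. Compound was pinned in to give 60 µM final and 0.6% v/v DMSO, and the sealed plates were shaken at 200 rpm and 20 °C for 5 days before 2 µL 1 M NaOH was added. Mobility was scored microscopically and divided by the mean from the plate's DMSO-only wells, of which there were eight.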

For experiment [2], the system named is Caenorhabditis elegans dauer (daf-2(e1370)). As to the kind of experiment: proportion of mobile C. elegans dauer larvae relative to DMSO control (fraction of DMSO control); higher = more viable, less nematicidal, active = 0.63 or less; extreme values may be limits of the assay. An outline of the steps: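 Synchronized C. elegans larvae were kept for 48 h at 25 °C on MYOB plates seeded with E. coli OP50 to induce dauer formation, and roughly 20 dauers were transferred into each well of a 96-well plate containing liquid NGM. Compound was pinned in to a final concentration of 60 µM with 0.6% v/v DMSO, and the sealed plates were shaken at 200 rpm for 5 days at 20 °C. The fraction of mobile worms was scored under a dissection microscope against DMSO-only wells and averaged across two biological replicates.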

In experiment [3] the test system is Ditylenchus dipsaci. Nature of the experiment: proportion of mobile D. dipsaci (mixed stage) relative to DMSO control (fraction of DMSO control); higher = more viable, less nematicidal, active = 0.86 or less; extreme values may be limits of the assay. An outline of the steps: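 The worms, D. dipsaci raised on pea plants in Gamborg B-5 agar, were recovered through a filter funnel into water. Each well of a 96-well plate then held about 20 of them in distilled water plus pinned compound at 60 µM final (0.6% v/v DMSO), and the sealed plates were shaken at 200 rpm at 20 °C for 5 days. Following addition of 2 µL 1 M NaOH, mobile worms were counted by microscopy, and mobility was expressed against DMSO controls as the average of two biological replicates.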

Turning to `Cc1ccccc1-c1noc(CSc2nc3ccccc3[nH]2)n1`, in experiment [1], the “proportion of mobile M. hapla J2” value is 0.918. Besides, the “proportion of mobile C. elegans dauer larvae” value in experiment [2] is 1. Besides, the “proportion of mobile D. dipsaci” value in experiment [3] is 1.
Turning to `COc1ccc(-c2noc(C34CC5CC(CC(C5)C3)C4)n2)cc1`, the “proportion of mobile M. hapla J2” value in experiment [1] is 1.04. Further, the “proportion of mobile C. elegans dauer larvae” value in experiment [2] is 1. The “proportion of mobile D. dipsaci” value in experiment [3] was 1.
`Cc1ccc(-c2nc(-c3ccc(C(F)(F)F)cc3)no2)cc1`: in experiment [1], the “proportion of mobile M. hapla J2” value was 0.952. In addition, in experiment [2], the “proportion of mobile C. elegans dauer larvae” value was 0.5 (active). In experiment [3], the “proportion of mobile D. dipsaci” value was 1.
For the compound `COc1ccc(-c2nnc(SCC(=O)c3ccc4ccccc4c3)o2)cc1`, the “proportion of mobile M. hapla J2” value in experiment [1] was 1.03. The “proportion of mobile C. elegans dauer larvae” value in experiment [2] was 1. Besides, in experiment [3], the “proportion of mobile D. dipsaci” value was 1.
With `Cc1ccc(NC(=O)CSc2nnc(-c3ccco3)o2)cc1Cl`, the “proportion of mobile M. hapla J2” value in experiment [1] was 0.96. Besides, in experiment [2], the “proportion of mobile C. elegans dauer larvae” value was 1. The “proportion of mobile D. dipsaci” value in experiment [3] was 0.5 (active).
Consider `Cc1ccoc1-c1nnc(-c2ccco2)o1`, for which, in experiment [1], the “proportion of mobile M. hapla J2” value was 0.949. Besides, in experiment [2], the “proportion of mobile C. elegans dauer larvae” value is 1. The “proportion of mobile D. dipsaci” value in experiment [3] is 0.833 (active).
On to `Cc1ccccc1-c1nnc(SCc2ccccc2Cl)o1`, for which, in experiment [1], the “proportion of mobile M. hapla J2” value was 0.863. The “proportion of mobile C. elegans dauer larvae” value in experiment [2] is 1. In addition, the “proportion of mobile D. dipsaci” value in experiment [3] is 1.
As to `COc1nc(C)ccc1-c1noc(-c2ccc(Cl)cc2)n1`, in experiment [1], the “proportion of mobile M. hapla J2” value is 0.832. The “proportion of mobile C. elegans dauer larvae” value in experiment [2] was 1. For the same compound, in experiment [3], the “proportion of mobile D. dipsaci” value was 1.
Take `Cc1ccccc1-c1noc(-c2cccc(Br)c2)n1`: the “proportion of mobile M. hapla J2” value in experiment [1] was 1.04. Besides, the “proportion of mobile C. elegans dauer larvae” value in experiment [2] is 1. Moreover, the “proportion of mobile D. dipsaci” value in experiment [3] was 1.
Turning to `CCC(=O)Nc1ccccc1-c1nc(-c2ccccn2)no1`, in experiment [1], the “proportion of mobile M. hapla J2” value was 0.865. Further, the “proportion of mobile C. elegans dauer larvae” value in experiment [2] is 1. Also, the “proportion of mobile D. dipsaci” value in experiment [3] was 1.
`Cc1cccc(-c2noc(COc3ccc(Cl)cc3)n2)c1`: in experiment [1], the “proportion of mobile M. hapla J2” value is 1.04. The “proportion of mobile C. elegans dauer larvae” value in experiment [2] is 1. Also, the “proportion of mobile D. dipsaci” value in experiment [3] is 1.
For the compound `Cc1cc(C)c(NC(=O)CSc2nnc(-c3ccc(Br)cc3)o2)c(C)c1`, in experiment [1], the “proportion of mobile M. hapla J2” value was 1. In addition, in experiment [2], the “proportion of mobile C. elegans dauer larvae” value is 1. Besides, in experiment [3], the “proportion of mobile D. dipsaci” value was 1.
In the case of `COc1cccc(-c2nnc(SCC(=O)Nc3ccccc3)o2)c1`, the “proportion of mobile M. hapla J2” value in experiment [1] was 1.03. Moreover, the “proportion of mobile C. elegans dauer larvae” value in experiment [2] is 1. Moreover, in experiment [3], the “proportion of mobile D. dipsaci” value is 1.
For the compound `Brc1ccc(-c2nc(-c3ccc4c(c3)OCO4)no2)cc1`, the “proportion of mobile M. hapla J2” value in experiment [1] was 1.03. Also, in experiment [2], the “proportion of mobile C. elegans dauer larvae” value is 1. Also, the “proportion of mobile D. dipsaci” value in experiment [3] was 1.
Consider `O=C(CSc1nnc(-c2cccc(Cl)c2)o1)NC1CCCCC1`, for which the “proportion of mobile M. hapla J2” value in experiment [1] was 0.874. Further, in experiment [2], the “proportion of mobile C. elegans dauer larvae” value is 1. Moreover, the “proportion of mobile D. dipsaci” value in experiment [3] is 1.
As for `COc1ccc(-c2noc(-c3ccc(C)cc3Cl)n2)cc1`, the “proportion of mobile M. hapla J2” value in experiment [1] is 0.969. Moreover, the “proportion of mobile C. elegans dauer larvae” value in experiment [2] was 1. Moreover, in experiment [3], the “proportion of mobile D. dipsaci” value was 1.
In the case of `Cc1ccc(-c2nc(-c3cccnc3)no2)c(C)c1`, the “proportion of mobile M. hapla J2” value in experiment [1] was 1.1. The “proportion of mobile C. elegans dauer larvae” value in experiment [2] is 0.0769 (active). In addition, the “proportion of mobile D. dipsaci” value in experiment [3] was 1.
For `Cc1ccc(-c2noc(C3CCCCC3)n2)cc1` the same measures were 1.05, 1 and 1.
On to `Cc1ccc(-c2noc(-c3ccc(C)cc3)n2)cc1`, for which the “proportion of mobile M. hapla J2” value in experiment [1] was 1.01. Also, the “proportion of mobile C. elegans dauer larvae” value in experiment [2] was 0.881. Further, the “proportion of mobile D. dipsaci” value in experiment [3] was 1.
In the case of `O=C(c1ccccc1-c1nc(-c2ccccc2Cl)no1)N1CCCCC1`, the “proportion of mobile M. hapla J2” value in experiment [1] was 0.932. Besides, in experiment [2], the “proportion of mobile C. elegans dauer larvae” value was 1. For the same compound, the “proportion of mobile D. dipsaci” value in experiment [3] was 1.
Turning to `CN(C(=O)CSc1nnc(-c2ccccc2)o1)c1ccccc1`, the “proportion of mobile M. hapla J2” value in experiment [1] was 1.02. Also, the “proportion of mobile C. elegans dauer larvae” value in experiment [2] is 1. In addition, in experiment [3], the “proportion of mobile D. dipsaci” value is 1.
Regarding `Cn1c(SCc2nc(-c3cccs3)no2)nnc1-c1ccco1`, the “proportion of mobile M. hapla J2” value in experiment [1] was 0.932. Besides, the “proportion of mobile C. elegans dauer larvae” value in experiment [2] was 1. Also, the “proportion of mobile D. dipsaci” value in experiment [3] is 1.
On to `COc1ccc(Cl)cc1NC(=O)CSc1nnc(-c2ccc(C)cc2)o1`, for which, in experiment [1], the “proportion of mobile M. hapla J2” value is 0.982. For the same compound, in experiment [2], the “proportion of mobile C. elegans dauer larvae” value is 1. In experiment [3], the “proportion of mobile D. dipsaci” value was 1.
As to `Clc1ccc(-c2nc(-c3ccncc3)no2)cc1`, the “proportion of mobile M. hapla J2” value in experiment [1] is 1.03. In experiment [2], the “proportion of mobile C. elegans dauer larvae” value is 1. The “proportion of mobile D. dipsaci” value in experiment [3] was 1.
As to `CCCCc1ccc(-c2nc(-c3cccnc3)no2)cc1`, the “proportion of mobile M. hapla J2” value in experiment [1] is 0.977. In addition, the “proportion of mobile C. elegans dauer larvae” value in experiment [2] is 1. Also, in experiment [3], the “proportion of mobile D. dipsaci” value was 1.
As for `Cc1cccc(-c2noc(COc3ccc(C)c(C)c3)n2)c1`, the “proportion of mobile M. hapla J2” value in experiment [1] was 1.04. Also, the “proportion of mobile C. elegans dauer larvae” value in experiment [2] was 1. For the same compound, the “proportion of mobile D. dipsaci” value in experiment [3] was 1.
On to `Cc1ccc(-c2noc(COc3ccc(Cl)c(C)c3)n2)cc1`, for which the “proportion of mobile M. hapla J2” value in experiment [1] was 0.905. Moreover, in experiment [2], the “proportion of mobile C. elegans dauer larvae” value is 1. Further, the “proportion of mobile D. dipsaci” value in experiment [3] was 1.
Take `CC(Sc1nnc(-c2ccccc2)o1)C(=O)Nc1nccs1` (stereo unspecified): the “proportion of mobile M. hapla J2” value in experiment [1] was 1. In addition, the “proportion of mobile C. elegans dauer larvae” value in experiment [2] was 1. Also, the “proportion of mobile D. dipsaci” value in experiment [3] is 1.
As to `Cc1ccc(-c2nnc(SCC(=O)Nc3cc(C)ccc3C)o2)cc1`, the “proportion of mobile M. hapla J2” value in experiment [1] is 0.982. For the same compound, the “proportion of mobile C. elegans dauer larvae” value in experiment [2] is 1. Further, in experiment [3], the “proportion of mobile D. dipsaci” value is 1.
For the compound `O=C(CSc1nnc(-c2cccc(F)c2)o1)Nc1ccccc1C(=O)c1ccccc1`, in experiment [1], the “proportion of mobile M. hapla J2” value is 0.889. Moreover, the “proportion of mobile C. elegans dauer larvae” value in experiment [2] is 1. In addition, in experiment [3], the “proportion of mobile D. dipsaci” value was 1.
For the compound `Cc1ccc(OCc2nc(-c3ccc(Cl)cc3)no2)c(C)c1`, the “proportion of mobile M. hapla J2” value in experiment [1] was 0.997. In addition, the “proportion of mobile C. elegans dauer larvae” value in experiment [2] is 1. For the same compound, the “proportion of mobile D. dipsaci” value in experiment [3] was 1.
As to `Brc1ccc(-c2noc(COc3ccccc3)n2)cc1`, the “proportion of mobile M. hapla J2” value in experiment [1] is 0.602 (active). Also, the “proportion of mobile C. elegans dauer larvae” value in experiment [2] was 1. Besides, the “proportion of mobile D. dipsaci” value in experiment [3] was 1.
With `Cc1ccc(OCc2nc(-c3ccccc3Cl)no2)cc1C`, the “proportion of mobile M. hapla J2” value in experiment [1] is 1.04. The “proportion of mobile C. elegans dauer larvae” value in experiment [2] was 1. The “proportion of mobile D. dipsaci” value in experiment [3] is 1.
Take `c1ccc(-c2nc(C3CCCCC3)no2)cc1`: in experiment [1], the “proportion of mobile M. hapla J2” value was 0.956. In experiment [2], the “proportion of mobile C. elegans dauer larvae” value is 1. The “proportion of mobile D. dipsaci” value in experiment [3] was 1.
`COc1cccc(-c2noc(COc3ccc(C)c(C)c3)n2)c1`: the “proportion of mobile M. hapla J2” value in experiment [1] was 1.06. The “proportion of mobile C. elegans dauer larvae” value in experiment [2] was 1. Further, the “proportion of mobile D. dipsaci” value in experiment [3] was 1.
Regarding `Cc1ccc(-c2nnc(SCC(=O)Nc3ccccc3)o2)cc1`, the “proportion of mobile M. hapla J2” value in experiment [1] was 0.996. Further, in experiment [2], the “proportion of mobile C. elegans dauer larvae” value is 1. The “proportion of mobile D. dipsaci” value in experiment [3] is 1.
Regarding `Cc1ccc(NC(=O)CSc2nnc(-c3ccccc3)o2)cc1C`, the “proportion of mobile M. hapla J2” value in experiment [1] is 0.983. The “proportion of mobile C. elegans dauer larvae” value in experiment [2] is 1. Moreover, the “proportion of mobile D. dipsaci” value in experiment [3] is 1.
